# Results filed as inconclusive are left out. Where a call stands in place of a potency, no number is given. The source made the active and inactive calls. Calls come from the whole dose curve; as a rule, active = well fitted curve in the direction sought with a large enough effect; inconclusive = small, poorly fitted or top-dose-only effect, or another doubt; inactive = no such curve, though single readings can be large; an effect the other way counts as inactive or inconclusive.
# Assays:
# [1] = HPAF-II Cancer Cell Toxicity qHTS against the NCATS CANVASS Library (AID 1347346); note: nearly all actives have a fitted effect of over 55% in size; note: potency is the fitted concentration of half-maximal effect
# Outline: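 HPAF-II cells were seeded at 1000 cells/well, allowed to settle for 4 h at 37 degrees C, then exposed to compounds in an 11-point series for 72 h. Viability was read by CellTiter-Glo luminescence.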
# [2] = OV-SAHO Cancer Cell Toxicity qHTS against the NCATS CANVASS Library (AID 1347348); note: nearly all actives have a fitted effect of over 55% in size; note: potency is the fitted concentration of half-maximal effect
# Outline: (§1)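 Cells were seeded at 1000 per well, allowed 4 h at 37 degrees C/5% CO2, then pin-treated with an 11-point compound series. After 72 h, viability was read as CellTiter-Glo luminescence following 15min at room temperature.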
# [3] = SW1088 Cancer Cell Toxicity qHTS against the NCATS CANVASS Library (AID 1347350); note: nearly all actives have a fitted effect of over 75% in size; note: potency is the fitted concentration of half-maximal effect
# Outline: as §1
# [4] = U-118MG Cancer Cell Toxicity qHTS against the NCATS CANVASS Library (AID 1347351); note: potency is the fitted concentration of half-maximal effect
# Outline: as §1
# [5] = A2780 Cisplatin Sensitive Ovarian Cancer Cell Toxicity qHTS against the NCATS CANVASS Library (AID 1347353); note: nearly all actives have a fitted effect of over 60% in size; note: potency is the fitted concentration of half-maximal effect
# Outline: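 A2780 cisplatin-sensitive cells (750 per well) were seeded, left 4 h at 37 °C, then pin-dosed in an 11-point series. After 72 h at 37 °C/5% CO2, viability was measured as ATPLite luminescence.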
# [6] = HEK293 24hr Apoptosis Induction qHTS against the NCATS CANVASS Library (AID 1347359)
# Outline: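 HEK293 cells, 500 per well, exposed to an 11-point compound series for 24 hours at 37 degrees C. Caspase 3/7 activity read by Caspase-Glo luminescence (DEVD substrate) after 15 min at room temperature.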
# [7] = system: NAD(P)H diaphorase (Clostridium kluyveri); assay: Diaphorse counterscreen qHTS: Assay Interference Panel against the NCATS CANVASS Library (AID 1347362)
# Outline: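 Clostridium kluyveri diaphorase in PBS + 0.01% Tween-20 preincubated 15 min with compounds. Resazurin and NADH then added for 5 min at room temperature in the dark; resorufin fluorescence read (ex 525, em 598).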
# [8] = KB-8-5-11 Cancer Cell Toxicity qHTS against the NCATS CANVASS Library (AID 1347364); note: nearly all actives have a fitted effect of over 75% in size; note: potency is the fitted concentration of half-maximal effect
# Outline: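 KB-8-5-11 cells (500/well) in DMEM + 10% FBS were exposed to compounds in an 11-point qHTS series for 72 hr at 37C, 5% CO2. Viability was read by CellTiter-Glo luminescence.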
# [9] = target: Nuclear receptor subfamily 1 group I member 3 (Homo sapiens) (UniProt Q14994); assay: qHTS for Constitutive Androstane Receptor (CAR) Antagonist screened against the NCATS CANVASS Library (AID 1347372); note: potency is the fitted concentration of half-maximal effect
# Nuclear receptor subfamily 1 group I member 3 (Homo sapiens), sequence (Q14994 whole entry, looked up): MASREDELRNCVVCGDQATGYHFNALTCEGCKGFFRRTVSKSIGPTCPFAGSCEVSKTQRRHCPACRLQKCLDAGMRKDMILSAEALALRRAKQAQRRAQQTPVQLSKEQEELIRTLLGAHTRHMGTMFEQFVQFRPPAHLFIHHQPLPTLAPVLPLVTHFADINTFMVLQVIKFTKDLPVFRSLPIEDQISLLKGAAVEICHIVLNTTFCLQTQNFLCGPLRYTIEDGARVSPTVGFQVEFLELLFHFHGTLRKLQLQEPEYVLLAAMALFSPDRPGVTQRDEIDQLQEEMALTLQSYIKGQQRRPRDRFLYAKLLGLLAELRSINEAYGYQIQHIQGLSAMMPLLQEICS
# Outline: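 HepG2 cells stably carrying hCAR and CYP2B6-2.2kb luciferase reporter, 2500 cells/well, compound with 50 nM CITCO agonist for 24hr at 37C. ONE-Glo luminescence measured CAR activity; CellTiter-Fluor read viability.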
# [10] = qHTS for Hypoxia signaling pathway (HIF-1) antagonists against the NCATS CANVASS Library (AID 1347374); note: nearly all actives have a fitted effect of over 60% in size; note: potency is the fitted concentration of half-maximal effect
# Outline: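 HRE-bla ME-180 cells (2,000/well, 0.5% dialyzed FBS) were pre-incubated 5 h, then given an 11-point compound series plus CoCl2 (60 uM solution as added) for 17 h at 37C. CCF4 β-lactamase read (ex 405, em 460/530 nm) after 2 h at RT.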
# [11] = qHTS for Hypoxia signaling pathway (HIF-1) agonists against the NCATS CANVASS Library (AID 1347375)
# Outline: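 HRE-bla ME-180 cells (beta-lactamase reporter under hypoxia responsive element) in 0.5% dialyzed FBS medium, 5 h at 37C, then compound 17 h, 11-point qHTS series. CCF4-AM FRET substrate 2 h RT; 460/530 nm emission read.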
# [12] = DH5-alpha competent E. coli microbial cell viability qHTS against the NCATS CANVASS Library (AID 1347377); conditions: outcome: dose series up to 46.1 µM unless noted
# Outline: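 DH5-alpha E. coli suspension (0.9 OD culture diluted to 0.2 OD) exposed to compounds in an 11-point series, overnight at 37C, 5% CO2. Viability read as ATP by BacTiter-Glo luminescence after 20 min at room temperature.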
# [13] = Cytotoxicity qHTS for assessment of Hepg2 cells membrane integrity screened against the NCATS CANVASS Library (AID 1347387)
# Outline: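 HepG2 cells (2000/well) attached overnight at 37C, then received compounds in an 11-point series at 0.59 nM - 46 uM final for 5 hr. LDH release was detected fluorometrically (ex 560/em 590 nm) with CytoTox-ONE reagent after 10 min at room temperature.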
# [14] = qHTS for activators of Nrf2/ARE signaling pathway screened against the NCATS CANVASS Library (AID 1347391); note: nearly all actives have a fitted effect of over 60% in size; note: potency is the fitted concentration of half-maximal effect
# Outline: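 ARE-bla HepG2 beta-lactamase reporter cells, 2000 cells/well, were preincubated 5 h, then exposed to compounds (11-point series) for 16 h at 37C. CCF4 fluorescence (ex 405, em 460/530 nm) after 2 h at room temperature.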
# [15] = qHTS for activators of dead-cell proteases activity screened against the NCATS CANVASS Library (AID 1347392);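 note: luminescence from protease leaking out of membrane-damaged cells cleaving impermeant substrate; rising signal means more cytotoxicity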
# Outline: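 HepG2 cells, 2000/well, attached 18 h at 37C, then exposed to compounds (11-point qHTS) for 5 h. Dead-cell protease release read as luminescence from cell-impermeant AAF-aminoluciferin substrate after 15 min at room temperature.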
# [16] = qHTS for inhibitors of ER calcium dysfunction: SERCaMP assay screened against the NCATS CANVASS Library (AID 1347393); note: nearly all actives have a fitted effect of over 40% in size; note: potency is the fitted concentration of half-maximal effect
# Outline: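 SH-SY5Y GLuc-SERCaMP, 1000 cells/well, 4 h attach; cpd 16 h, 37C/5% CO2; thapsigargin (added as 6x 600 nM) 4 h; coelenterazine; luminescence. Reduced reporter release = ER Ca stabilization.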
# [17] = target: Luciferin 4-monooxygenase (Photinus pyralis) (UniProt P08659); assay: Firefly luciferase counterscreen qHTS: Assay Interference Panel against the NCATS CANVASS Library (AID 1347363); note: series mostly up to about 57 µM
# Luciferin 4-monooxygenase (Photinus pyralis), sequence (P08659 whole entry, looked up): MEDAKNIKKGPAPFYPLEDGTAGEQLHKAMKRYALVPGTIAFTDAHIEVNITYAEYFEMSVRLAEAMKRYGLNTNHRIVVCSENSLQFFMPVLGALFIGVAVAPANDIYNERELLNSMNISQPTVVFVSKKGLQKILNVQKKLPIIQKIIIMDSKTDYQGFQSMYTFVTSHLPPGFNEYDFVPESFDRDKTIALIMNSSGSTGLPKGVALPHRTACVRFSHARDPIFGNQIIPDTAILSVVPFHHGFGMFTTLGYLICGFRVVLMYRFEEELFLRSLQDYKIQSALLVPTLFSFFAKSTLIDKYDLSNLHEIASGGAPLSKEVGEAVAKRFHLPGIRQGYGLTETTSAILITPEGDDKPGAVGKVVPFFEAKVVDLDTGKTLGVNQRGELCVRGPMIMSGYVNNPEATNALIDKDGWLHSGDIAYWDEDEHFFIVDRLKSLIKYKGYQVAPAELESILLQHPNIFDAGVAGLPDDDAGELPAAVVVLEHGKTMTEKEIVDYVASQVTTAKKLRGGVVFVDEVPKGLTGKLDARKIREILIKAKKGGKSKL
# Outline: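 Purified P. pyralis luciferase (0.04 ug/mL, 4x reagent) added to Tris-acetate buffer with 0.013 mM D-luciferin, 0.013 mM ATP and 13.3 mM Mg-acetate; compounds preincubated 15 min, then luminescence read after 5 min, RT.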
# [18] = UWB1.289 Cancer Cell Toxicity qHTS against the NCATS CANVASS Library (AID 1347347); note: nearly all actives have a fitted effect of over 60% in size; note: potency is the fitted concentration of half-maximal effect
# Outline: as §1
# [19] = Panc-1005 Cancer Cell Toxicity qHTS against the NCATS CANVASS Library (AID 1347349); note: nearly all actives have a fitted effect of over 60% in size; note: potency is the fitted concentration of half-maximal effect
# Outline: as §1
# [20] = OV-KATE Cancer Cell Toxicity qHTS against the NCATS CANVASS Library (AID 1347345)
# Outline: as §1
SMILES,Potency [1],Potency [2],Potency [3],Potency [4],Potency [5],Potency [6],Potency [7],Potency [8],Potency [9],Potency [10],outcome [11],outcome [12],outcome [13],Potency [14],Potency [15],Potency [16],Potency [17],Potency [18],Potency [19],Potency [20]
Oc1ccc(C2Oc3cc(O)c4c(c3[C@@H]2c2cc(O)cc(O)c2)[C@H]2C(c3ccc(O)cc3)c3c(O)cc5c(c3[C@H]2C4c2ccc(O)cc2)[C@H](c2cc(O)cc(O)c2)C(c2ccc(O)cc2)O5)cc1 (stereo partly drawn),inactive,16.7 µM (active),inactive,inactive,4.18 µM (active),inactive,inactive,inactive,inactive,inactive,inactive,inactive,inactive,inactive,inactive,inactive,–,–,–,–
C/C1=C/[C@@H](C)[C@H](O)[C@@H](O)/C=C/CC/C=C/C(=O)O[C@@H]1[C@H](C)C(=O)/C=C/CC1CC(=O)NC(=O)C1,inactive,–,inactive,–,13.2 µM (active),inactive,inactive,inactive,–,16.7 µM (active),inactive,inactive,inactive,–,inactive,inactive,inactive,–,–,–
C/C=C1/CN2C3CC1C1C=CC(=O)N4c5ccccc5[C@@]3(C[C@@H]2C2=C[C@H]3C5CC6N(CC[C@@]67c6ccccc6N(C2=O)[C@@H]37)C/C5=C/C)[C@H]14 (stereo partly drawn),5.95 µM (active),–,13.3 µM (active),11.9 µM (active),11.8 µM (active),–,inactive,9.35 µM (active),–,9.41 µM (active),inactive,inactive,–,3.31 µM (active),inactive,0.216 µM (active),inactive,9.41 µM (active),7.49 µM (active),–
C/C=C/C(=O)C1(O)CC2CC(C(=O)O)CC(C)C2C1C1=C2C(=O)NC(=O)C2=C(CCCCC)C(C)O1 (stereo not drawn),18.8 µM (active),–,7.49 µM (active),–,8.33 µM (active),–,inactive,inactive,–,5.94 µM (active),inactive,–,–,1.17 µM (active),–,19.3 µM (active),inactive,–,–,–
CO[C@H]1/C=C/CCCCC(=O)O[C@@H](/C(C)=C/[C@H](C)C(=O)C[C@H](O)CC2CC(=O)NC(=O)C2)[C@@H](C)C1,–,–,inactive,–,4.69 µM (active),inactive,inactive,inactive,–,7.47 µM (active),–,inactive,inactive,16.6 µM (active),–,inactive,inactive,–,–,–
CC(=O)c1c(C)cc2c(c1O)C(=O)c1c(O)cc(O)cc1C2=O,inactive,inactive,inactive,inactive,inactive,inactive,–,inactive,inactive,inactive,–,inactive,–,inactive,–,inactive,inactive,inactive,inactive,inactive
COC1C(C)OC(OCC23C[C@@H]4[C@H](C)CC[C@H]4C4(C=O)CC2C=C(C(C)C)C34C(=O)O)[C@@H](O)[C@H]1O (stereo partly drawn),inactive,inactive,inactive,inactive,inactive,inactive,inactive,inactive,inactive,inactive,inactive,inactive,inactive,inactive,inactive,inactive,–,inactive,inactive,inactive
C=C[C@](Cl)(CBr)CCC=C(C)C,inactive,–,inactive,inactive,20.9 µM (active),–,inactive,inactive,inactive,inactive,inactive,inactive,–,–,inactive,–,–,inactive,inactive,–
O=C1c2c(O)cc(O)cc2OC(c2ccc(O)cc2)C1O (stereo not drawn),inactive,inactive,inactive,inactive,inactive,inactive,–,inactive,inactive,–,–,inactive,inactive,inactive,inactive,–,inactive,inactive,inactive,inactive
CC1=C2CC[C@]3(C)[C@H](CC=C4[C@@H]5CC(C)(C)CC[C@@H]5C(=O)[C@H](O)[C@]43C)[C@@]2(C)C=C(O)C1=O,–,–,–,–,–,–,inactive,–,–,9.41 µM (active),–,inactive,inactive,–,inactive,12.2 µM (active),inactive,inactive,–,–
CC(C)=CCC/C(C)=C/Cc1cc([C@@H]2CC(=O)c3c(cc(O)c(CC=C(C)C)c3O)O2)ccc1O,–,–,14.9 µM (active),inactive,inactive,inactive,–,inactive,inactive,–,inactive,inactive,inactive,20.9 µM (active),inactive,38.4 µM (active),–,–,–,–
COc1cc([C@@H]2c3cc4c(cc3C[C@@]3(O[C@@H]5O[C@H](CO)[C@@H](O)[C@H](O)[C@H]5O)COC(=O)[C@H]23)OCO4)cc(OC)c1OC,inactive,inactive,–,–,0.0372 µM (active),inactive,inactive,0.0526 µM (active),0.066 µM (active),inactive,inactive,inactive,inactive,–,inactive,inactive,inactive,–,–,–
COc1c(O)cc2c(c1O)C(=O)c1c(coc1C)C2=O,inactive,inactive,–,–,–,inactive,–,inactive,–,14.9 µM (active),–,inactive,inactive,7.41 µM (active),inactive,–,–,inactive,inactive,–
O=Cc1ccc2n1C[C@]1(OC2)O[C@H](CO)[C@@H](O)[C@@H]1O,inactive,inactive,inactive,inactive,inactive,inactive,–,inactive,inactive,inactive,–,–,inactive,inactive,inactive,inactive,inactive,inactive,inactive,inactive
CC1(C)CC[C@]2(CO)CC[C@]3(C)C(=CCC4[C@@]5(C)CC[C@H](O)C(C)(C)C5CC[C@]43C)C2C1 (stereo partly drawn),inactive,inactive,inactive,inactive,inactive,inactive,inactive,inactive,inactive,inactive,inactive,inactive,–,inactive,–,inactive,–,inactive,inactive,inactive
